MCF10A rereplic = inducers of DNA re-replication in MCF 10A breast cells. AID 624296. Potency, µM (doses to about 46.1 µM), for the others: at the highest dose activity, positive = re-replication, actives largely listed as activators. MCF 10A DNA re-replication, Hoechst nuclear intensity, 48 h. 350,000 tested, 2.9% active; also: potency is read from the fitted curve at half-maximal effect; % of control where 0% means no effect; nearly all actives have a fitted effect of over 50% in size
RORg inh = inhibitors of mouse ROR gamma transcriptional activity; Drosophila S2 Gal4-RORgamma UAS-luciferase reporter, 20 h; P51450; AID 2551; Potency, µM (doses to about 53.6 µM), for inactives: at the highest dose activity change, negative = inhibition, hits mostly inhibitors; 310,000 tested, 5.4% active; also: potency is read from the fitted curve at half-maximal effect; % is scaled to controls: 0 for no effect and ±100 for the full control effect; nearly all actives have a fitted effect of over 60% in size
Target sequence (P51450 whole entry, looked up, the tested form may be a part): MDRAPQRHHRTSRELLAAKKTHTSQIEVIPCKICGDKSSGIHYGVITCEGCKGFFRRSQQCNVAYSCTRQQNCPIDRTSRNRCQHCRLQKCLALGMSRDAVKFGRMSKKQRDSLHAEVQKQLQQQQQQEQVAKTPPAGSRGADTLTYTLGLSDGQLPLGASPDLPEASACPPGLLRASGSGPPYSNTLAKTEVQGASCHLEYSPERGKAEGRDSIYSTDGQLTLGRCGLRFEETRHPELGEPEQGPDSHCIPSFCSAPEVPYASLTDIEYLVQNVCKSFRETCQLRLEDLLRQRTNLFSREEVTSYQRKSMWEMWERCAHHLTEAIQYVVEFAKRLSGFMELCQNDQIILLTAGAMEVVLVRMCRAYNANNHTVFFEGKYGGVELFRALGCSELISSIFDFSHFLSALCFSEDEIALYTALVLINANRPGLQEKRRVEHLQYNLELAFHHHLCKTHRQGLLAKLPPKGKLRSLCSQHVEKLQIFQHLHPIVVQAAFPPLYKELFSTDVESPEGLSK
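Compounds are pin-transferred onto Drosophila Schneider cells expressing a copper-inducible Gal4–ROR gamma transactivation domain fusion. After 1 hr, copper sulfate is added to 700 uM final; luciferase is read 20 hr later.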
SW480 rerep = DNA re-replication induction in SW480 cells; SW480 DNA re-replication, Hoechst DNA content imaging, 48 h; Potency, µM (series often up to 46.1 µM), for inactives: at the top dose re-replication activation, hits mostly activators; 340,000 tested, 1.8% active; AID 624297; also: potency is read from the fitted curve at half-maximal effect; % of control where 0% means no effect; nearly all actives have a fitted effect of over 55% in size
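250 cells/well; 23 nL cpd via pin tool; 48 hr, 37 C, 5% CO2; Hoechst 40 min; imager read of total nuclear intensity, ex 405/em 500-530 nm.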
IL-1B inflam inh = inflammasome signaling inhibition, IL-1 beta readout; AID 743279; 360,000 tested, 4.7% active; activity change, % at 57.5 µM; THP-1 LPS/ATP IL-1B secretion, AlphaLISA, 16 h; stronger effect = lower value; in the data active = activity change below about -50%; inconclusive = mostly about -30% to -49%; also: % is scaled to controls: 0 for no effect and ±100 for the full control effect
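THP-1 cells pretreated 1 hr with compounds (up to 57.5 uM final), then stimulated with LPS (250 ng/mL final) plus ATP (1.25 mM final); secreted IL-1B measured by AlphaLISA after 16 hr, decreased signal indicating inhibition.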
VP16 counter = Gal4-VP16 reporter inhibition counter-screen; Drosophila S2 Gal4-VP16 UAS-luciferase, luminescence, 20 h; Potency, µM (top dose mostly 53.6 µM), for the others: top-dose activity, negative = inhibition, hits mostly inhibitors; 310,000 tested, 3.5% active; AID 2546;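 also: Gal4-VP16 expression switched on by copper sulfate through the metallothionein promoter; potency is read from the fitted curve at half-maximal effect; % is scaled to controls: 0 for no effect and ±100 for the full control effect; nearly all actives have a fitted effect of over 50% in size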
The depositor's hits bear a star; [ ] = another dose, or the depositor's remark. Sampled rows, rich in hits. Any-hit rate of the full collection: about 11%. Unless noted, calls follow the shape of the dose curve; as a rule, active = well fitted curve in the direction sought with a large enough effect; inconclusive = small, poorly fitted or top-dose-only effect, or another doubt; inactive = no such curve, though single readings can be large; an effect the other way counts as inactive or inconclusive.

Screening c1ccc(CN2C3=NCCCN3c3ccccc32)cc1 returned MCF10A rereplic 7%, RORg inh -22%, SW480 rerep -1%, IL-1B inflam inh -4 and VP16 counter -20%.
Screening CC(C)NC(=S)NN=C1c2ccccc2-c2ccccc21 returned MCF10A rereplic 11%, RORg inh 7.9µM*, SW480 rerep 2%, IL-1B inflam inh 1 and VP16 counter inconclusive.
For Cn1c(-c2ccc(-c3ccccc3)cc2)c[nH]c1=S the results were MCF10A rereplic -2%, RORg inh 0.79µM*, SW480 rerep -4%, IL-1B inflam inh -26 and VP16 counter 2.2µM*.
Screening Cc1cc(C)nc(/N=C(\N)Nc2ccc(S(N)(=O)=O)cc2)n1 returned MCF10A rereplic 10%, RORg inh -16%, SW480 rerep 6%, IL-1B inflam inh 34 and VP16 counter -13%.
For Cc1cc(=O)n2[nH]c(C)c(-c3ccc(Cl)cc3)c2n1 the results were MCF10A rereplic -3%, RORg inh 7.1µM*, SW480 rerep 0%, IL-1B inflam inh 1 and VP16 counter 16µM*.
CN(C)CCCCl was read as RORg inh 4% and VP16 counter -4%.
NC(=O)COC(=O)c1ccc(Cl)c(S(=O)(=O)N(Cc2ccccc2)c2ccc(Cl)cc2)c1 was read as MCF10A rereplic inconclusive, RORg inh -2%, SW480 rerep 13%, IL-1B inflam inh 30 and VP16 counter -6%.
`O=C(Nc1ccc(Cl)cc1)Nn1cnnc1` gave MCF10A rereplic -11%, RORg inh 4%, SW480 rerep -1%, IL-1B inflam inh inconclusive and VP16 counter 2%.
For CCCCNC(=O)c1ccc2nc(CC)c(N(C)Cc3cccs3)n2c1 the results were IL-1B inflam inh -74*.
For Fc1ccc(NC(=S)NCc2ccccc2)cc1 the results were MCF10A rereplic 14%, RORg inh 8.9µM*, SW480 rerep 15%, IL-1B inflam inh -17 and VP16 counter 10µM*.
`O=C(CCCC(=O)OCC(=O)c1ccc(Cl)cc1)NC1CCCCC1` gave MCF10A rereplic 2%, RORg inh -42%, SW480 rerep 4%, IL-1B inflam inh 14 and VP16 counter 7%.
For Nc1nc2c(nc(Br)n2C2OC(CO)C(O)C2O)c(=O)[nH]1 (centres undefined) the results were RORg inh 1% and VP16 counter -1%.
`COc1ccccc1-c1cc(N(C)Cc2ccco2)ncn1` gave RORg inh -2% and VP16 counter -13%.
CCOc1ccc(S(=O)(=O)NCCC(=O)Nc2ccncc2)cc1 was read as MCF10A rereplic 0%, SW480 rerep -5% and IL-1B inflam inh 27.
`N/C(Cc1ccc([N+](=O)[O-])cc1)=N\OC(=O)CC1CCCCC1` gave MCF10A rereplic 3%, RORg inh 13µM*, SW480 rerep -4%, IL-1B inflam inh -3 and VP16 counter 13µM*.
CCOc1ccc(NC(=O)c2c(NC(=O)CN3CCCC3)sc3c2CCC3)cc1 was read as MCF10A rereplic 14%, RORg inh 4.5µM*, SW480 rerep 2%, IL-1B inflam inh 7 and VP16 counter 4.5µM*.
For O=C(CSc1ncnc2c1oc1ccccc12)NCc1ccco1 the results were MCF10A rereplic 2%, RORg inh inconclusive, SW480 rerep 0%, IL-1B inflam inh 5 and VP16 counter 20µM*.
Screening CCCC(=O)N1CCN(c2ccc(NC(=O)c3ccc([N+](=O)[O-])o3)cc2Cl)CC1 returned MCF10A rereplic 1.8µM*, RORg inh 20µM*, SW480 rerep 17%, IL-1B inflam inh -110* and VP16 counter inconclusive.
Cc1ccccc1CSCC1Nc2ccc(C(=O)NCCc3ccccc3)cc2NC1=O (centres undefined) was read as IL-1B inflam inh 12.
For O=C(O)C1CCC2CCCC21 (centres undefined) the results were IL-1B inflam inh 18.
COc1ccc2nc(-c3ccc(N)cc3)[nH]c2c1 was read as MCF10A rereplic -8%, RORg inh 7.9µM*, SW480 rerep -5%[9.22 µM], IL-1B inflam inh inconclusive and VP16 counter 10µM*.
Cc1ccc(-c2nnc(NC(=O)CCS(=O)(=O)c3ccccc3)o2)c(C)c1 was read as MCF10A rereplic inconclusive, SW480 rerep 4% and IL-1B inflam inh -6.
`CC(C)(C)C1CCC(=NNc2nc3ccccc3[nH]2)CC1` (centres undefined) gave MCF10A rereplic 14%, RORg inh 18µM*, SW480 rerep 16µM*, IL-1B inflam inh 75 and VP16 counter 7%.
O=C(Nc1cccc(/C=C/c2ccccn2)c1)c1cc(Cl)ccn1 was read as MCF10A rereplic 16%, RORg inh inconclusive, SW480 rerep -1%, IL-1B inflam inh 41 and VP16 counter 6%.
`CCOc1ccc(C(=O)COC(=O)c2cc([N+](=O)[O-])ccc2N2CCOCC2)cc1` gave MCF10A rereplic inconclusive, SW480 rerep 4.1µM* and IL-1B inflam inh 47.
Screening O=S(=O)(c1ccc(OCC(O)CNC23CC4CC(CC(C4)C2)C3)c(Cl)c1)N1CCOCC1 (centres undefined) returned MCF10A rereplic inconclusive, RORg inh inconclusive, SW480 rerep 16µM*, IL-1B inflam inh -78* and VP16 counter -9%.
CCNC(=S)Nc1cccc([N+](=O)[O-])c1 was read as MCF10A rereplic 3%, RORg inh -1%, SW480 rerep -9% and VP16 counter -1%.
For NC1=NC[C@H](c2ccccc2)N1CCCCC1CCCCC1 the results were MCF10A rereplic 1%, RORg inh -1%, SW480 rerep -9%, IL-1B inflam inh -83* and VP16 counter -2%.
COc1cc(/C=C/c2nc(-c3ccccc3O)n[nH]2)cc(OC)c1OC was read as MCF10A rereplic inconclusive, RORg inh inconclusive, SW480 rerep 0%, IL-1B inflam inh -121* and VP16 counter inconclusive.
For Cc1cccc(NC(=O)c2ccc(N3CCCCC3)c([N+](=O)[O-])c2)n1 the results were MCF10A rereplic 10µM*, RORg inh inconclusive, SW480 rerep -5%, IL-1B inflam inh -3 and VP16 counter inconclusive.
Screening CC(=NNc1ccc2ccccc2n1)c1ccccc1O returned MCF10A rereplic inconclusive, SW480 rerep inconclusive and IL-1B inflam inh -59*.
For CC(=O)OC[C@@H]1O[C@@H](O/N=C2/C[C@@H](O)[C@@H](O)[C@@H]3[C@@H]4C(=O)N(Cc5ccc6c(c5)OCO6)C(=O)[C@H]4CC[C@@H]23)[C@H](OC(C)=O)[C@H](OC(C)=O)[C@@H]1OC(C)=O the results were RORg inh 4%[10 µM] and VP16 counter 5%[10 µM].

Bioassay records as filed in PubChem.
